Results from PubChem BioAssay AID1839 (Johns Hopkins Ion Channel Center, 2009).
The campaign covered roughly 2,400 compounds. About 220 (9.2%) were called active.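 Rule for the calls: active = signal change above the mean of dofetilide-free buffer controls plus 3 SD, so a positive margin; inactive = the rest.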 This excerpt belongs to a sample that is enriched for actives.

Experiment: nonspecific flux effects in parental CHO-K1, confirmation, counter-screen for hERG block protection project, cell-based, CHO-K1 parental line, FluxOR thallium flux (AID 1839);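 note: compounds applied alone with no dofetilide to cells lacking hERG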
Conditions: CHO-K1 parental cells, FluxOR thallium flux fluorescence; at 10 µM

Row | Compound | signal change vs control minus 3*SD hit threshold (margin above threshold, higher = more increase)
1 | CC(=O)c1c(N2CCCC2)[nH]c(-c2ccccc2)nc1=S | -21.2% (inactive)
2 | O=C(CCc1ccccc1)Nc1nccs1 | -33.8% (inactive)
3 | S=c1[nH]c(-c2ccccc2)cs1 | 16.2% (active)
4 | CCC1(c2ccc(Cl)cc2)NC(=S)N(c2ccccc2)N1 (stereo not given) | 40.1% (active)
5 | CC(C)c1ccc(/C=N/n2c(COc3ccccc3)n[nH]c2=S)cc1 | -21.3% (inactive)
6 | C=CCn1c(SCC(N)=O)nc2scc(-c3ccc(C)o3)c2c1=O | -20.7% (inactive)
7 | O=C(O)c1ccccc1P(=O)(c1ccccc1)c1ccccc1 | -29.2% (inactive)
8 | Cc1cccc(NC(=O)C(=O)NNC(=O)c2ccc(C(C)(C)C)cc2)c1 | 44.5% (active)
9 | CC1=CN2C(=N)/C(=C/c3ccc(Sc4ccc(Cl)cc4)o3)C(=O)N=C2S1 | -23.1% (inactive)
10 | Cc1ccc(-c2csc(=S)[nH]2)cc1 | 59.2% (active)
11 | CC1CCN(C(=S)NC(=O)c2cccs2)CC1 | -12% (inactive)
12 | C/C(Nc1cccc(F)c1)=C(/C#N)C(N)=O | -24.1% (inactive)
13 | O=C(NC(=S)Nc1ccc(N2CCCCC2)cc1)c1ccco1 | 9.4% (active)
14 | CC1Cc2ccccc2N1C(=S)NC(=O)C1(C)CC1(Cl)Cl (stereo not given) | 11.2% (active)
15 | O=c1c2cc(Cl)ccc2[nH]c(=S)n1Cc1cccs1 | -21.6% (inactive)
16 | CCOc1ccc(/C=C2/SC(=O)NC2=S)cc1 | 39% (active)
17 | S=c1nc(-c2ccccc2)[nH]n1-c1ccccc1 | 16.8% (active)
18 | CCc1nnc(NC(=O)c2c(C)nn(-c3ccccc3)c2Cl)s1 | -14.1% (inactive)
19 | CC(C)(C)NC(=O)CN(C(=O)CS(=O)CC(=O)Nc1ccc(F)cc1)c1cccc(F)c1 (stereo not given) | -27.9% (inactive)
20 | O=[N+]([O-])c1ccc(Nc2ccccc2F)nc1 | -20.1% (inactive)
21 | COC(=O)c1sccc1NC(=S)NCc1ccc(Cl)cc1 | -22.4% (inactive)
22 | O=C(NC(=S)NCc1ccccc1)c1ccc(Br)o1 | 39.2% (active)
23 | O=S(=O)(NC(=S)NC1CCCCC1)c1ccc(Br)cc1 | -9.7% (inactive)
24 | CCOC(=O)N/N=C\c1ccc(-c2cc(Cl)ccc2Cl)o1 | -32% (inactive)

Row | Compound | signal change vs control minus 3*SD hit threshold (margin above threshold, higher = more increase)
25 | C=CCN(CC=C)C(=S)NC(=O)c1ccc(-c2ccccc2)cc1 | -9.3% (inactive)
26 | COc1ccc(NC(=S)NC(NC(=O)c2cccc3ccccc23)C(Cl)(Cl)Cl)c([N+](=O)[O-])c1 (stereo not given) | -33.1% (inactive)
27 | O=C(/C=C/c1ccccc1)CC(=O)c1ccccc1O | -29.3% (inactive)
28 | COc1ccc(-c2cc(C(F)(F)F)nc(SCC(=O)NCc3cccs3)n2)cc1 | -17.2% (inactive)
29 | O=C(CSc1nc2cc(Cl)ccc2s1)c1cc2ccccc2o1 | -23% (inactive)
30 | Cc1cccc(NC(=S)N/N=C2\CC(C)(C)Oc3ccc(O)cc32)c1 | -19.7% (inactive)
31 | Cc1ccc(C)c(NC(=S)NC(=O)c2cncc(Br)c2)c1 | -24.9% (inactive)
32 | Oc1c(Br)cc(Br)cc1C=Nc1cccc2ncccc12 | -0.4% (inactive)
33 | CCN(CC)C(=S)NC(=O)c1ccc(F)cc1 | -15.9% (inactive)
34 | CCCCC1C2=C(CCCC2=O)OC2=C1C(=O)CCC2 | -34.5% (inactive)
35 | CSc1nc2sc3c(c2c(=S)[nH]1)CC(C)(C)OC3 | 31.8% (active)
36 | CCCn1c(O)c(N=NC(=O)c2ccco2)c2ccccc21 | 29.8% (active)
37 | Oc1c(Br)cc(Cl)cc1C=Nc1ccccc1Br | -1.8% (inactive)
38 | Cc1ccc(C(=O)N2CCN(c3ccccc3)CC2)cc1S(=O)(=O)N1CCCC1 | -7.2% (inactive)
39 | S=c1nc[nH]c2c1sc1nc(N3CCOCC3)c3c(c12)CCCC3 | 1.1% (active)
40 | CC(C)(C)c1cc(C(=O)NNC(=O)c2ccc(Cl)cc2)no1 | -1.2% (inactive)
41 | O=C(NC(=S)NCCc1ccc(Cl)cc1)c1ccco1 | -21.7% (inactive)
42 | CCCCOC(=O)c1ccc(NC(=S)NC(=O)c2c(Cl)cnn2C)cc1 | -18.6% (inactive)
43 | O=c1c(Cc2ccccc2)c(O)nc2n1CCCS2 | -25.5% (inactive)
44 | COc1cc(OC)cc(C(=O)NC(=S)N(Cc2ccccc2)C(C)C)c1 | -1.3% (inactive)
45 | Cc1ccccc1OC(=O)n1c(=S)oc2cc(Cl)ccc21 | -25.4% (inactive)
46 | COC(=O)C1=C(C)N(CC2CCCO2)C(=O)/C1=C\c1ccc(O)cc1 (stereo not given) | -14.9% (inactive)
47 | COc1cccc(OC)c1C(=O)NC(=S)N1CCN(c2ccc(C(F)(F)F)cc2[N+](=O)[O-])CC1 | -46.3% (inactive)
48 | COc1cccc2sc(Nc3nc(-c4ccccn4)cs3)nc12 | -29.4% (inactive)

Row | Compound | signal change vs control minus 3*SD hit threshold (margin above threshold, higher = more increase)
49 | S=c1[nH]nc(-c2cccs2)n1/N=C/c1c(Cl)cccc1Cl | -17.3% (inactive)
50 | COC(=O)c1ccc(-n2c(C)nc(=O)c(-c3ccccc3)c2C)cc1 | -20.1% (inactive)
51 | C=CCn1c(=S)[nH]c2sc3c(c2c1=O)CCCC3 | 3.6% (active)
52 | O=C1CC(O)(C(F)(F)F)Oc2c1ccc1ccccc21 (stereo not given) | -3% (inactive)
53 | Cc1ccc(NC(=O)C(=O)NNC(=O)c2cccs2)cc1 | 27.4% (active)
54 | CCc1cc2c(=O)n(CCC(C)C)c(=S)[nH]c2s1 | 26.1% (active)
55 | Cc1cccc(N2CCN(C(=O)Cc3c(C(=O)O)[nH]c4ccc(Cl)cc34)CC2)c1C | -33.6% (inactive)
56 | CCC(C)(C)NC(=O)c1ccc(Sc2nncn2C)c([N+](=O)[O-])c1 | -27.2% (inactive)
57 | Nc1nc(O)c(N=Nc2ccc(S(N)(=O)=O)cc2)c(=O)[nH]1 | -32% (inactive)
58 | CC(=O)Nc1ccccc1C(=O)C(=O)Nc1ccccc1 | -32.8% (inactive)
59 | C=CCn1c2ccccc2c(=O)c2cc(C#Cc3ccsc3)ccc21 | -24.5% (inactive)
60 | CCNC(=S)Nc1nc2c(cc1C(=O)OCC)CCCC2 | -12.5% (inactive)
61 | O=C(NC(=S)NNC(=O)c1cccs1)c1ccc(Br)o1 | -45.9% (inactive)
62 | COc1ccccc1NC(=O)C(=O)NNC(=O)c1ccco1 | 6.5% (active)
63 | CCOC(=O)C1=C(c2ccccc2)NC(=O)NC1c1ccc(O)c(Cl)c1 (stereo not given) | -23.2% (inactive)
64 | COc1ccccc1C(=O)Nc1ccnn1C1CCN(C(=O)c2ccoc2C)CC1 | -41.5% (inactive)
65 | Oc1ccc(Cl)cc1C1=NNC(c2cccs2)C1 (stereo not given) | -19.1% (inactive)
66 | Cc1nn(-c2ccccc2)c(Cl)c1/C=C1\SC(=S)NC1=O | 26.5% (active)
67 | COc1ccc(OC)c(S(=O)(=O)NCc2cn3cccc(C)c3n2)c1 | -37.6% (inactive)
68 | CC1Cc2ccccc2N1C(=S)NC(=O)c1ccco1 (stereo not given) | -28.6% (inactive)
69 | CCOC(=O)c1sc2nc(Cc3ccc(Cl)cc3)[nH]c(=S)c2c1C | -19.8% (inactive)
70 | CCOc1ccc(/C=C2\CCc3ccccc3C2=O)cc1 | -33.6% (inactive)
71 | CN1C(=O)CSc2ccc(NC(=O)N3CCc4ccccc43)cc21 | -32.3% (inactive)
72 | CCOC(=O)N1CCN(C(=O)CN(c2ccc(OCC)cc2)S(C)(=O)=O)CC1 | -29.2% (inactive)

Row | Compound | signal change vs control minus 3*SD hit threshold (margin above threshold, higher = more increase)
73 | Cc1ccsc1CN(C(=O)c1ccc([N+](=O)[O-])cc1)C1CCS(=O)(=O)C1 (stereo not given) | -32.2% (inactive)
74 | CCCN1C(=O)/C(=C/c2ccc3c(c2)OCO3)NC1=S | -21.2% (inactive)
75 | Oc1ccc(N=Nc2ccccc2-c2nn[nH]n2)c(O)c1 | -14.2% (inactive)
76 | CCCCOC(=S)NC(=O)c1sc2ccccc2c1Cl | 24.5% (active)
77 | O=C(/C=C/c1ccccc1)c1cc(Br)ccc(=O)c1O | -22.9% (inactive)
78 | C=CCc1cccc(C2Nc3ccccc3C(=O)N2O)c1O (stereo not given) | -26.4% (inactive)
79 | O=c1[nH]c(SCc2cccc(Cl)c2)nc2ccccc12 | -29.3% (inactive)
80 | S=c1[nH]nc(-c2ccc(Cl)cc2)n1Cc1ccccc1 | -36.8% (inactive)
81 | C=CCn1c(=S)[nH]c2sc3c(c2c1=O)CCC3 | -7.2% (inactive)
82 | CNC(=S)N/N=C/c1cc(Br)cc(Br)c1O | -14.8% (inactive)
83 | S=c1[nH]cnc2scc(-c3ccc(Br)cc3)c12 | -22% (inactive)
84 | S=c1nc(C2CC2)[nH]c2ccccc12 | -0.5% (inactive)
85 | COc1ccc(OCC(=O)NNC(=O)C(=O)Nc2cc(OC)ccc2OC)cc1 | -1.8% (inactive)
86 | O=C(O)CCCCCNc1nc(=S)[nH]c2ccccc12 | -17.7% (inactive)
87 | CC(C)CN1C(=O)/C(=C/c2ccco2)NC1=S | -30.9% (inactive)
88 | Cc1cccc(NC(=S)c2nc3ccccc3s2)c1 | -28.6% (inactive)
89 | O=C(Nc1ccc(Cl)c(Cl)c1)Nc1nnc(CSc2ccccc2)s1 | -17.6% (inactive)
90 | C=C(C)CNC(=S)NN=C1c2ccccc2-c2ccccc21 | -25% (inactive)
91 | C=CCN(c1ccc(Cl)cc1)S(=O)(=O)c1cccc(C(=O)O)c1 | -22.9% (inactive)
92 | Cc1ccc2c(c1)c1nnc(SCC(=O)Nc3ccc(N(C)C)cc3)nc1n2CC(=O)O | -28.5% (inactive)
93 | CC(NC(=O)CCNC(=O)c1ccco1)c1ccc(F)cc1 (stereo not given) | -35.2% (inactive)
94 | COc1ccc(-n2c(O)c(/C=C3\C=Nc4ccccc43)c(=O)[nH]c2=O)cc1 | -43% (inactive)
95 | C=CCn1c(=S)[nH]c2cc(-c3ccccc3)sc2c1=O | -25.2% (inactive)
